# Measurements taken from article PMC4336329 (PLoS ONE, 2015).
# Among all 310,000 compounds or so, about 2,200 (0.71%) showed an effect of 50% or more. The effect is printed as a negative number. For the sample, strong results were picked, then their nearest neighbours and some compounds at random.
# Target: human ether-à-go-go-related gene (hERG) potassium channel (human, UniProt Q12809)
# Assay: primary screen, population patch clamp on CHO cells stably expressing hERG; higher = less effect of the substance
# Sequence of human ether-à-go-go-related gene (hERG) potassium channel (Q12809 whole entry, looked up): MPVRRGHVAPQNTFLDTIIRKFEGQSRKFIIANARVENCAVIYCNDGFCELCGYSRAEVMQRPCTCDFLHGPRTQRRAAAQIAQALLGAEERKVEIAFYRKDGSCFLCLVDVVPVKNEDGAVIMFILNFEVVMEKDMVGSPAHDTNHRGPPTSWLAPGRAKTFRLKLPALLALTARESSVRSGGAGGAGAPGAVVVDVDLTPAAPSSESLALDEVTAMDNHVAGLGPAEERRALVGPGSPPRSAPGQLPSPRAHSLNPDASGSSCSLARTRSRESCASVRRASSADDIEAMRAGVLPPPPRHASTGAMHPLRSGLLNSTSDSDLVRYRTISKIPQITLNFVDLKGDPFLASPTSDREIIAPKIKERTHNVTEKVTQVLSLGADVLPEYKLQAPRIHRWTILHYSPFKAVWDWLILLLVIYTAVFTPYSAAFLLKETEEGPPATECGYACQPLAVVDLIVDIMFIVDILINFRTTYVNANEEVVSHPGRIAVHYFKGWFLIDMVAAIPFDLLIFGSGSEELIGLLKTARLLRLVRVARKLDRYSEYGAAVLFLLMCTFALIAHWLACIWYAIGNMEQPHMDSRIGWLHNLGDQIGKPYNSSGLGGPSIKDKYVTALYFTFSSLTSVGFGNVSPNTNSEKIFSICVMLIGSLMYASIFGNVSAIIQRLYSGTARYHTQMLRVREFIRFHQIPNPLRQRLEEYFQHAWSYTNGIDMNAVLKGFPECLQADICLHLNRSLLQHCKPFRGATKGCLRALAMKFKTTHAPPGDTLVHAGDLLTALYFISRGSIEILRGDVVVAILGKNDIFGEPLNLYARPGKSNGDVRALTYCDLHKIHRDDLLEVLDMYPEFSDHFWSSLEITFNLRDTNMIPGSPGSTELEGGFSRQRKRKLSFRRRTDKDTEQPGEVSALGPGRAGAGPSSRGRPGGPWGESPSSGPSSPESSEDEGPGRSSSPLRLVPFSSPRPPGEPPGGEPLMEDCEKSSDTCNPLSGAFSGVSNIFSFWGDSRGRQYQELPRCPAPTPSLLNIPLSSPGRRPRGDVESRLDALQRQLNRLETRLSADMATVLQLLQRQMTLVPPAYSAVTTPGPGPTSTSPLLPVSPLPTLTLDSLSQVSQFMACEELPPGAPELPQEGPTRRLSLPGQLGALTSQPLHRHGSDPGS
row,Structure (SMILES),"hERG current change (%, negative = inhibition) at 1uM"
1,Cc1ccc(C(=O)N/C(=C\c2ccco2)C(=O)NCCCn2ccnc2)cc1C,-15.7%
2,c1ccc2c(c1)CCCn1nnnc1-2,6.71%
3,Cc1ccc(Cl)cc1NC(=O)C1CCCN(S(C)(=O)=O)C1 (stereo not drawn),7.81%
4,Cc1ccc(N2C(=O)C3CC(c4ccccc4)=C4C5C=CC(C6C(=O)N(c7ccc(C)cc7C)C(=O)C56)C4C3C2=O)c(C)c1 (stereo not drawn),3.95%
5,C=CC[N+]1(CC=C)CCOCC1.[Br-],34.2%
6,O=C1CC2(CCN(C(=O)c3cccc(Br)c3)CC2)Oc2ccccc21,-56%
7,COc1ccc(CN2CCN(CCCc3ccccc3)CC2)c(OC)c1,-64.9%
8,CCCN(CC(=O)Nc1cc(C)on1)S(=O)(=O)c1cccc(C(F)(F)F)c1,11.3%
9,COc1ccc2nc3sc(C(=O)N4CCN(C)CC4)cc3cc2c1,-12%
10,O=C(NCCc1ccccc1)/C(=C\c1cccc([N+](=O)[O-])c1)NC(=O)c1ccco1,-50.6%
11,CCOC(=O)N1CCN(Cc2nc(N)nc(Nc3ccc(Cl)cc3)n2)CC1,-22.7%
12,Clc1ccc2nc(C3CCN(Cc4ccccc4)CC3)[nH]c2c1,-73.7%
13,O=C(CSc1nc2[nH]ncc2c(=O)[nH]1)Nc1ccc(F)cc1,13.3%
14,c1ccc(-c2nnc3sc(-c4cc5ccccc5o4)nn23)cc1,14.4%
15,Cc1cccn2c(=O)c3cc(C(N)=S)c(=N)n(CCCOC(C)C)c3nc12,-77.8%
16,COc1ccc(NC(=O)COc2cccnc2[N+](=O)[O-])cc1OC,15.8%
17,CCCCN1C(Nc2ccccc2)=NC[C@@H]1Cc1ccccc1,-44.2%
18,COCC1OS(=O)(=O)NC(CC(=O)SC(C)(C)C)C1C (stereo not drawn),9.98%
19,Cc1cc(C)c[n+](-c2nc3ccccc3nc2[N-]S(=O)(=O)c2cccs2)c1,2.45%

row,Structure (SMILES),"hERG current change (%, negative = inhibition) at 1uM"
1,CCN1CCN(C(=O)COc2ccc(S(=O)(=O)Nc3ccc(Cl)cc3)cc2)CC1,12.1%
2,CN(C(=O)CSc1nc2cc(C(=O)O)ccc2c(=O)n1Cc1ccccc1)C1CCS(=O)(=O)C1 (stereo not drawn),17.6%
3,COc1cc(OC)cc(C(=O)N2CCC(C(=O)c3ccc(F)cc3)CC2)c1,-1.28%
4,COc1ccc(C(=O)C2CCCN(Cc3c(O)cccc3OC)C2)cc1OC (stereo not drawn),-7.05%
5,Cn1c(=O)n(C)c2cc(S(=O)(=O)NCC(=O)O)ccc21,4.84%
6,Cc1nc(-c2ccc(C(=O)N3CCCC3)cc2)cs1,9.11%
7,COc1ccc(NC(=O)CN2CCN(Cc3ccc4c(c3)OCO4)CC2)cc1OC.O=C(O)C(=O)O,4.15%
8,CN(C)CCCNC(=O)/C(=C\c1ccc(-c2ccc(Br)cc2)o1)NC(=O)c1ccccc1,-82%
9,CC1CCCN(C(=O)Cn2nnc(-c3ccc(S(C)(=O)=O)cc3)n2)C1 (stereo not drawn),21.2%
10,CC1(C(=O)N2CCN(c3ccc([N+](=O)[O-])cc3)CC2)CC1(Cl)Cl (stereo not drawn),-64.3%
11,Cc1ccc(-c2cc(C(=O)Nc3ccc(S(=O)(=O)Nc4onc(C)c4C)cc3)[nH]n2)c(O)c1,-1.84%
12,COc1ccccc1CNS(=O)(=O)c1ccc(-n2cccn2)cc1,13.3%
13,Cc1ccc(-c2nn3c(C)nnc3s2)cc1NC(=O)COc1ccc(Cl)cc1,-74.3%
14,CCOC(=O)C1(CCc2ccccc2)CCN(Cc2cccc3cnccc23)CC1,-4.67%
15,Cc1ccc(NC(=O)CCn2nc(C)cc2C)c(C)c1,8.75%
16,O=C(COC(=O)CC(c1ccccc1)c1ccccc1)Nc1ccc(F)c(F)c1,1.93%
17,COc1ccc(N(C(=O)c2ccc(Cl)cc2)C2=CC3CCC(C2)N3C)cc1.Cl (stereo not drawn),-76.1%
18,Cc1ccccc1-c1noc(CCC(=O)NCCc2ccccc2)n1,10.4%
19,Cc1ccc(CN2CCC(C(=O)Nc3cccc(-c4cccc(F)c4)c3)CC2)o1,-28.7%

row,Structure (SMILES),"hERG current change (%, negative = inhibition) at 1uM"
1,O=[N+]([O-])/C(C(Cl)=C(Cl)Cl)=C(\Sc1ccccc1)N1CCCCC1,-3.16%
2,COc1cc(NS(=O)(=O)c2ccc(NC(=O)/C=C/C(=O)O)cc2)nc(OC)n1,5.24%
3,COCCNC(=O)c1ccc(CSc2nc3ccccc3s2)cc1,3.95%
4,O=C(CCN1CCN(c2ccccc2)CC1)Nc1ccccc1F,14.5%
5,COc1ccc2c(CCNC(=O)c3ccc([N+](=O)[O-])cc3)c[nH]c2c1,12.8%
6,CC(C)n1cnc2c(N(C)c3ccccc3)nc(N(CCN(C)C)Cc3ccccc3)nc21,-58.5%
7,Cc1ccc2c(CN3CC(C)CC(C)C3)cc(=O)oc2c1C (stereo not drawn),9.29%
8,Cc1ccc(NS(=O)(=O)c2cccs2)cc1S(=O)(=O)N1CCCCCC1,16.5%
9,COc1ccc(N(CC(=O)NCc2ccc(C)cc2)S(=O)(=O)c2c(C)[nH]c(=O)[nH]c2=O)cc1,16%
10,CCOC(=O)CSc1nc2ccccc2c(=O)n1Cc1ccco1,0.785%
11,CCOc1ccc(N/C(N)=N/c2nc(C)cc(C)n2)cc1,4.81%
12,CCOC(=O)c1sc2ncnc(N3CCN(CC)CC3)c2c1C,-9.54%
13,Cc1ccc(CN2CCC(NC(=O)c3ccccc3)CC2)cc1,-52.8%
14,O=c1cc(CN2CCN(C/C=C/c3ccccc3)CC2)c2cc(O)c(-c3ccccc3)cc2o1,12.8%
15,O=S(=O)(c1ccc(Cl)cc1)N1CCN(C2CCCCCC2)CC1,1.61%
16,Cc1ccc(NCc2nnc(SCCN3CCCCC3)n2CC2CCCO2)c(C)c1 (stereo not drawn),-10.7%
17,CC1CN(CC(=O)Nc2ccc([N+](=O)[O-])cc2Br)CC(C)O1 (stereo not drawn),4.18%
18,O=C(Cc1cccs1)NCc1cccc(Cl)c1,9.08%
19,CCOC(=O)CSc1nc(CC)nc2ccccc12,4.2%
